Inconclusive results are not listed. A call without a number means that no potency is given here. Active and inactive are the calls of the source. Calls follow the shape of the dose curve; as a rule, active = well fitted cell-killing curve with a large enough effect; inconclusive = small, poorly fitted or top-dose-only effect; inactive = flat fitted curve, though single readings scatter.
Experiment: Cell Viability - LYMP2-019 (AID 973);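 also: cells exposed to compound for 24 h at 37 °C; nearly all actives have a fitted effect of over 55% in size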
Conditions: LYMP2-019 lymphoblastoid cell line viability; series mostly up to 92.2 µM
From the text: NIH Chemical Genomics Center [NCGC]
NIH Molecular Libraries Screening Centers Network [MLSCN]
National Institutes of Environmental Health Sciences [NIEHS]
National Toxicology Program [NTP]
We have developed a 1536-well cell-based assay for quantitative high throughput screening (qHTS) against a number of cell lines to determine in vitro cytotoxicity of small molecules. This particular assay uses a human lymphoblastoid cell line (LYMP2-019) purchased from Coriell Institute for Medical Research.
NCGC Assay Protocol Summary:
The CellTiter-Glo luminescent cell viability assay (Promega) is a homogeneous method to measure the number of viable cells in culture. The end point readout of this assay is based on quantitation of intracellular ATP, an indicator of metabolic activity, using the luciferase reaction. Luciferase catalyzes the oxidation of beetle Luciferin to oxyluciferin and light in the presence of ATP. The luminescent signal is proportional to amount of ATP present.
Using the CellTiter-Glo luminescent cell viability assay, the amount of cellular ATP was measured in the lymphoblastoid cell line with complete culture medium following compound treatment for 24 hours. The assay was performed in opaque white Kalypsys 1536-well plates. In the screen, tetraoctylammonium bromide was used as positive control. Library compounds were measured for their ability to cause acute toxicity in the cell line, as reflected by a decrease in intracellular ATP levels, in a concentration-dependent manner. […] AC50 values were determined from concentration-response data modeled with the standard Hill equation.
qHTS protocol for CellTiter Glo lymphoblastoid cellular assay
[Step] [Parameter] [Value] [Description]
1. Reagent; 5 uL; 2500 lymphoblastoid cells/well
2. Time; 5 hr; 37 C incubation
4. Controls; 23 nL; Tetraoctylammonium bromide 6.4pM to 92 uM
5. Time; 24 hr; 37 C incubation
6. Reagent; 5 uL; CellTiter Glo reagent
7. Time; 30 min; Room Temperature
8. Detection; Luminescence; Viewlux plate reader
Keywords: cell viability, cytotoxicity, lymphoblastoid cell line, luminescence, NTPHTS, NTPHTS_NCGC, NIEHS, DSSTox, MLSMR, MLSCN, NIH Roadmap, qHTS, NCGC
Potency is read from the fitted curve at half-maximal effect.

SMILES | Potency
Cl/C=C\Cl | inactive
CCCCCCCCCCCOC(=O)c1ccccc1C(=O)OCCCCCCCCCCC | inactive
Cc1cc(-c2cc(C)c(N)c(C)c2)cc(C)c1N | inactive
CN(C)N=O | inactive
Oc1c(Cl)c(Cl)cc(Cl)c1Cl | inactive
CC(C)(OOC(C)(C)c1ccccc1)c1ccccc1 | inactive
CC(C)OC(=O)Cc1ccccc1 | inactive
NC1CCC(CC2CCC(N)CC2)CC1 (stereo not given) | inactive
O=[N+]([O-])c1ccc(O)c([N+](=O)[O-])c1 | inactive
CC[N+](=O)[O-] | inactive
CC(C)[N+](=O)[O-] | inactive
CCBr | inactive
Clc1ccc(C(Cl)(Cl)Cl)cc1Cl | inactive
CN(C)c1ccc(N)cc1 | 50.1 µM (active)
CCN(CC)CCO | inactive
CCCCOCC1CO1 (stereo not given) | inactive
Brc1cccc(-c2ccccc2)c1 | inactive
BrCC(Br)C1CCC(Br)C(Br)C1 (stereo not given) | inactive
CCOP(=S)(OCC)SCCSCC | inactive
OCC(Cl)CCl (stereo not given) | inactive

SMILES | Potency
CC(C)CON=O | inactive
O=C(O)CBr | inactive
ClC(Cl)c1ccccc1 | inactive
CC(C)(Cl)[N+](=O)[O-] | inactive
Cc1coc2c1CCC(C)C2 (stereo not given) | inactive
CCCBr | inactive
C=CC(=O)OCCN(C)C | inactive
ClCC(Br)CBr (stereo not given) | inactive
CCCCCCCCCCCCCl | inactive
Nc1ccc(-c2ccc(N)c(Cl)c2)cc1Cl | inactive
CC(C#N)CCC#N (stereo not given) | inactive
COC(=O)c1ccccc1N | inactive
CCN(CC)N=O | inactive
[O-][Cl+2]([O-])O | inactive
C/C=C/C=O | inactive
c1ccc(NNc2ccccc2)cc1 | inactive
CC(C)(C)C(O)(CCc1ccc(Cl)cc1)Cn1cncn1 (stereo not given) | inactive
c1ccc(OCC2CO2)cc1 (stereo not given) | inactive
C=CC(=O)OCC(C)C | inactive
[O-][Cl+]O | inactive
